# Reference: PubChem BioAssay
# Activity calls are given as the source filed them. Unless noted, no rule for the calls is given here.
# Assays:
# [1] = resazurin metabolic signal in HepG2 cells – cell-based, resazurin fluorescence, 24 h, PK04 Diversity Set, profiling panel (AID 1172); conditions: HepG2 viability, higher = more signal
# [2] = budding yeast growth changes without added modifier – OD600, strain BY4716, 24 h, basal condition, primary screen (AID 1173); conditions: S. cerevisiae BY4716 growth, OD600, 24 h; higher = more signal, called active from +8 up or from −8 down
# [3] = viability profiling in MM1S myeloma cells – cell-based, resazurin fluorescence, basal, 24 h, PK04 Diversity Set, profiling panel (AID 1174); conditions: higher = more signal, called active from +8 up or from −8 down;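 also: MM1S multiple myeloma cell line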
# [4] = biological target: Dihydroorotate dehydrogenase (quinone), mitochondrial (Plasmodium falciparum (isolate 3D7)) (UniProt Q08210); test: inhibition of P. falciparum DHODH – biochemical, C-terminal His tag, absorbance 600 nm, primary screen (AID 1175); conditions: PfDHODH enzyme, DCIP absorbance 600 nm; higher = more signal, called active from +8 up or from −8 down;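 also: recombinant parasite enzyme with a five histidine tag at its C terminus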
# [5] = inhibition of PAO1 biofilm formation – strain PAO1, LB-PBS medium, absorbance 600 nm, primary screen (AID 1176); conditions: P. aeruginosa PAO1 growth/biofilm, A600, 12 h; higher = more signal
# [6] = growth modulation of vineyard yeast isolate – strain RM11-1a, OD600, basal, 24 h, primary screen (AID 1177);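 also: cultures grown under basal conditions with no added stressor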; conditions: S. cerevisiae RM11-1a growth, OD600, 24 h; higher = more signal, called active from +8 up or from −8 down
# [7] = growth of efflux-deficient E. coli DRC39 – strain DRC39, OD650, 24 h, E. coli filamentation inducers, primary screen (AID 1178);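 also: growth measured as culture turbidity by optical density at 650 nm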; conditions: E. coli DRC39 acrAB, higher = more signal, called active from +8 up or from −8 down
# [8] = growth of efflux-deficient E. coli DRC39 – strain DRC39, OD650, 48 h, E. coli filamentation inducers, primary screen (AID 1179);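 also: screen aims at cell division blockers that make cells filament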; conditions: E. coli DRC39 delta-acrAB growth, higher = more signal, called active from +8 up or from −8 down
# [9] = viability profiling in RPMI8226 myeloma cells – cell-based, resazurin fluorescence, basal, 24 h, PK04 Diversity Set, profiling panel (AID 1180); conditions: higher = more signal;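 also: RPMI8826 multiple myeloma cell line at 5000 cells per well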
# [10] = biological target: E3 ubiquitin-protein ligase XIAP (Homo sapiens) (UniProt P98170); test: small molecules binding XIAP protein – biophysical, small-molecule microarray, fluorescence 635 nm, primary screen (AID 1181); conditions: higher = more signal;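 also: score merges 667 nm emission and signal to noise over triplicate slides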
# [11] = test system: XIP peptide (Xip251-270) binding; test: XIP fragment 251-270 binding compounds – biochemical, small-molecule microarray, fluorescence 635/667 nm, 0.1 µg/mL protein, primary screen (AID 1182); conditions: fluorescent protein binding, 635 nm, higher = more signal, called active from +8 up or from −8 down
# [12] = test system: XIP peptide (Xip251-270); test: compounds binding XIP fragment 251-270 – biochemical, small-molecule microarray, fluorescence 635/667 nm, 0.5 µg/mL protein, primary screen (AID 1183); conditions: fluorescence 635 nm, higher = more signal
# [13] = blood-stage malaria parasite viability loss – strain 3D7, DAPI fluorescence, 100 nL, primary screen (AID 1184);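 also: parasites grown inside human red blood cells in medium with human serum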; conditions: P. falciparum 3D7 growth, 3 d, higher = more signal
# [14] = biological target: Homeobox protein Hox-A13 (Mus musculus) (UniProt Q62424); test: disruptors of Hoxa13 oligonucleotide interaction – biochemical, fluorescence polarization, labeled oligonucleotide, primary screen (AID 1185); conditions: Hoxa13:DNA binding, 15 min, higher = more signal, called active from +8 up or from −8 down
# [15] = blockers of DNA damage checkpoint Chk1 activation – imaging, HeLa, hydroxyurea, phospho-Chk1 antibody, percent positive cells, primary screen (AID 1186); conditions: hydroxyurea-induced phospho-Chk1 immunofluorescence imaging, higher = more signal
# [16] = blockers of DNA damage checkpoint Chk1 activation – imaging, HeLa, hydroxyurea, phospho-Chk1 nuclear intensity, primary screen (AID 1187); conditions: hydroxyurea-induced phospho-Chk1 immunofluorescence imaging, higher = more signal
# Chain of E3 ubiquitin-protein ligase XIAP (Homo sapiens) (P98170 whole entry, looked up, the tested form may be a part): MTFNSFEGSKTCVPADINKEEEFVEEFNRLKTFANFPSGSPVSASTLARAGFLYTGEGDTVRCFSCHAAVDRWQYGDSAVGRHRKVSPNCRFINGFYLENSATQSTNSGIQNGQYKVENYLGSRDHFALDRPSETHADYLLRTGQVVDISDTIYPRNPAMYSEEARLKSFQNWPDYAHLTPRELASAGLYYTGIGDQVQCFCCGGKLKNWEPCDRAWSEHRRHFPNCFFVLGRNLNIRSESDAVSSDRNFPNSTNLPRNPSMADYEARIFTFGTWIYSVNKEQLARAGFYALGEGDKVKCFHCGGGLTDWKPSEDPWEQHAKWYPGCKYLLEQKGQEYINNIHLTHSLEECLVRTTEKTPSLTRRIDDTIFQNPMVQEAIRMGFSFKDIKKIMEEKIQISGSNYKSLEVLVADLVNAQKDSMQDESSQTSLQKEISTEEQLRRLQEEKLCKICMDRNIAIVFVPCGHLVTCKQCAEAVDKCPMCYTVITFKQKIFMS
# Chain of Homeobox protein Hox-A13 (Mus musculus) (Q62424 whole entry, looked up): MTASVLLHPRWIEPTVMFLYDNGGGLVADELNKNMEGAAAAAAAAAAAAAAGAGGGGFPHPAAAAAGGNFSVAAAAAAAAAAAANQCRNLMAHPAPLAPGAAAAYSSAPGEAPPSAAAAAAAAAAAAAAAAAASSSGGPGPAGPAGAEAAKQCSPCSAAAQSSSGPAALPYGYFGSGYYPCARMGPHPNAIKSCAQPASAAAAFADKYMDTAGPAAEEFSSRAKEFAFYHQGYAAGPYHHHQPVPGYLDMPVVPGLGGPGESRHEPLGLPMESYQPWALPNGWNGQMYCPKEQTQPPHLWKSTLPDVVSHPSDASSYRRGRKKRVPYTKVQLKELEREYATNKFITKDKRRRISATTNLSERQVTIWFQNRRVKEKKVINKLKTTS
# Chain of Dihydroorotate dehydrogenase (quinone), mitochondrial (Plasmodium falciparum (isolate 3D7)) (Q08210 whole entry, looked up): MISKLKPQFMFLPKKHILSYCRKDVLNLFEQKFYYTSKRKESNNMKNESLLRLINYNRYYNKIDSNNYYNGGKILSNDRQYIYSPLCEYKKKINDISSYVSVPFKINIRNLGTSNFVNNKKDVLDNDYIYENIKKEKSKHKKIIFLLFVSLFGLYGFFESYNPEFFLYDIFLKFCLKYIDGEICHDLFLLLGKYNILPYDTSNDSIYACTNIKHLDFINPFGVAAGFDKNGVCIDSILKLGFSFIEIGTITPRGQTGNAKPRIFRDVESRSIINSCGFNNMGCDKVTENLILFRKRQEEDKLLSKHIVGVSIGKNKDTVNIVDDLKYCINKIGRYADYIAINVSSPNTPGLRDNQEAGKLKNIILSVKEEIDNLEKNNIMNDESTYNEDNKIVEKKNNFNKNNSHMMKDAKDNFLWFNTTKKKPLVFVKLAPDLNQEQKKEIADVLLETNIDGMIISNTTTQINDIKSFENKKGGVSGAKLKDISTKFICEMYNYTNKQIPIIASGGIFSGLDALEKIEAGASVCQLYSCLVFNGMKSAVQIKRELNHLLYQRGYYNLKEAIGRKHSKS
SMILES,z-score [1],z-score [2],z-score [3],composite z-score [4],z-score [5],z-score [6],z-score [7],z-score [8],z-score [9],composite z-score [10],composite z-score [11],composite z-score [12],z-score [13],z-score [14],z-score [15],z-score [16]
C=C(CCCC)/C(=C/C[C@H](OC(=O)c1ccncc1)c1ccc(OCCO)cc1)c1cc(C(=O)OC)ccc1OC,-0.113,0.409 (inactive),-0.266 (inactive),-4.01 (inactive),-0.693 (inactive),0.395 (inactive),-0.981 (inactive),-0.581 (inactive),-0.691,0.22,-0.235 (inactive),-0.132,-3.09,-2.79 (inactive),-1.01 (inactive),-0.504 (inactive)
CC(C)(C)OC(=O)CC[C@@]1(C(=O)N2CCCCC2)N=C(c2ccc(OCCCO)cc2)O[C@@H]1c1ccccc1,0.426,-0.563 (inactive),-0.76 (inactive),-0.159 (inactive),0.935 (inactive),0.262 (inactive),-0.174 (inactive),-1.53 (inactive),0.0487,0.138,0.671 (inactive),0.267,-2.03,-5.06 (inactive),-0.102 (inactive),-0.0985 (inactive)
Cc1ccc(S(=O)(=O)N2C[C@@H](C(=O)O)[C@H](Sc3ccccc3)C[C@H]2c2ccccc2)cc1,-0.199,-0.638 (inactive),-0.26 (inactive),-1.43 (inactive),0.409 (inactive),-0.339 (inactive),-0.529 (inactive),-1.55 (inactive),-0.911,-0.303,0.117 (inactive),0.779,-0.0652,-7 (inactive),0.442 (inactive),0.283 (inactive)
Cc1ccc(S[C@]2(C(=O)O)CC(=O)N(Cc3ccccc3C(F)(F)F)[C@@H]2c2ccc(CO)cc2I)cc1,0.484,-5.47 (inactive),-2.29 (inactive),-0.358 (inactive),0.304 (inactive),-1.22 (inactive),0.0985 (inactive),-0.367 (inactive),-1.78,-0.0076,0.397 (inactive),0.773,0.182,-2.74 (inactive),-0.157 (inactive),0.408 (inactive)
COCCCNC(=O)[C@@]1(Sc2ccc(C)cc2)CC(=O)N(Cc2ccccc2Cl)[C@@H]1c1ccc(CO)cc1,0.683,-0.209 (inactive),0.306 (inactive),-1.08 (inactive),0.366 (inactive),-0.964 (inactive),1.08 (inactive),0.709 (inactive),0.761,0.145,0.906 (inactive),0.887,-1.63,-2.28 (inactive),-0.63 (inactive),-1.1 (inactive)
C=CC[C@@]1(C(=O)N2CCCCC2)N=C(c2ccc(OCCCO)cc2)O[C@@H]1c1ccccc1CN=[N+]=[N-],0.0157,-0.924 (inactive),-1.13 (inactive),-0.0512 (inactive),0.205 (inactive),0.607 (inactive),0.673 (inactive),-0.526 (inactive),-1.97,0.0297,0.274 (inactive),0.888,-2.21,-0.0816 (inactive),-0.514 (inactive),-0.604 (inactive)
NCCCCCNC(=O)[C@H]1C[C@H]2C(=O)N[C@@H](Cc3ccccc3)C(=O)N2[C@H]1c1cccc(OCCO)c1,0.391,-1.84 (inactive),1.04 (inactive),0.884 (inactive),0.022 (inactive),-0.439 (inactive),-0.154 (inactive),0.496 (inactive),0.953,-0.0599,1.51 (inactive),0.683,-0.329,-3.23 (inactive),0.0742 (inactive),0.304 (inactive)
COc1cc2c(cc1O)C(c1cccs1)N(Cc1cccc(OC(F)(F)F)c1)CC2 (centres undefined),-0.688,-3.07 (inactive),-1.11 (inactive),-4.69 (inactive),-0.0623 (inactive),-0.728 (inactive),-0.0378 (inactive),1.14 (inactive),-1.93,0.171,1.78 (inactive),0.775,-1.9,-2.17 (inactive),-1.02 (inactive),-2.12 (inactive)
CCCCN1CC=CC23O[C@@H]4C=CCCOC(=O)C4[C@H]2C(=O)N(CCCCCO)[C@@H]3C1=O (some centres undefined),-0.462,-0.1 (inactive),-0.401 (inactive),0.0416 (inactive),-0.332 (inactive),-0.308 (inactive),0.593 (inactive),0.923 (inactive),0.769,0.0357,-0.17 (inactive),0.779,0.474,-4.72 (inactive),-2.17 (inactive),-1.9 (inactive)
C=CCC(OC(C)=O)[C@@H]1[C@@H](N(Cc2ccc(-c3cccc(C(F)(F)F)c3)o2)C(=O)c2cccc3ccccc23)c2cc(OCCCO)ccc2N1C(=O)Cc1ccc2ccccc2c1 (some centres undefined),-0.496,-0.721 (inactive),-0.291 (inactive),0.22 (inactive),-0.935 (inactive),-0.0974 (inactive),0.525 (inactive),0.235 (inactive),-0.638,-0.242,-0.16 (inactive),0.0499,-1.78,-3.09 (inactive),0.233 (inactive),0.504 (inactive)
COCCCNC(=O)[C@@]1(CCS(=O)(=O)c2ccccc2)N=C(c2ccc(OCCCO)cc2)O[C@H]1c1ccccc1N=[N+]=[N-],0.531,-0.865 (inactive),-0.368 (inactive),-0.396 (inactive),-0.385 (inactive),-0.488 (inactive),1.28 (inactive),0.863 (inactive),-0.264,-0.005,1.26 (inactive),0.839,-2.72,-3.94 (inactive),-0.662 (inactive),-0.624 (inactive)
CN1C(=O)C2C=CC(C(O)C=Cc3ccc([N+](=O)[O-])cc3)N(Nc3ccccc3)C2C1=O (centres undefined),-0.891,-4.48 (inactive),-1.55 (inactive),-1.01 (inactive),1.41 (inactive),-0.709 (inactive),-0.377 (inactive),-0.668 (inactive),-1.45,0.376,0.113 (inactive),0.612,0.431,-5.37 (inactive),0.0831 (inactive),-0.733 (inactive)
CC(=CC1CCCCC1)[C@@H](NC(=O)c1cccnc1)c1ccc(-c2ccccc2)cc1,0.41,2.33 (inactive),0.382 (inactive),-0.22 (inactive),1.93 (inactive),2.69 (inactive),-0.906 (inactive),-0.871 (inactive),-1.22,-0.0095,-0.486 (inactive),-0.434,-0.412,-0.427 (inactive),1.6 (inactive),-0.72 (inactive)
O=C1NC(=O)C2C1C=CC(C(O)C=Cc1ccc([N+](=O)[O-])cc1)N2Nc1ccc(Cl)cc1Cl (centres undefined),-1.22,-6.66 (inactive),-1.19 (inactive),0.139 (inactive),0.807 (inactive),0.379 (inactive),0.178 (inactive),-1.04 (inactive),-0.615,-0.197,2.22 (inactive),0.692,-0.143,-5.55 (inactive),0.104 (inactive),-0.171 (inactive)
CC1CC/C=C\[C@H]2OC34C=CCN(c5ccc6ccccc6c5)C(=O)[C@H]3N(CCO)C(=O)[C@@H]4C2C(=O)O1 (some centres undefined),-0.854,-0.635 (inactive),-1.03 (inactive),-0.509 (inactive),0.826 (inactive),-0.471 (inactive),-0.726 (inactive),-0.867 (inactive),0.0886,0.0728,0.866 (inactive),0.492,-0.607,-5.51 (inactive),-0.209 (inactive),-0.434 (inactive)
Cc1ccc(S[C@]2(C(=O)O)CC(=O)N(C(C)C)[C@@H]2c2ccc(CO)cc2)cc1,0.0469,-1.45 (inactive),0.359 (inactive),-0.896 (inactive),1.02 (inactive),-1.33 (inactive),1.44 (inactive),1.93 (inactive),0.376,-0.0962,0.402 (inactive),0.216,0.252,-0.292 (inactive),-0.696 (inactive),-0.558 (inactive)
CCCCN1CC=CC23O[C@@H]4/C=C\CCCOC(=O)C4[C@H]2C(=O)N(CCCO)[C@@H]3C1=O (some centres undefined),0.426,0.129 (inactive),0.31 (inactive),0.119 (inactive),0.55 (inactive),-1.39 (inactive),-0.0564 (inactive),-0.314 (inactive),0.309,-0.31,1.48 (inactive),0.737,0.651,-5.29 (inactive),0.267 (inactive),0.576 (inactive)
CC(c1ccccc1)C(O)C1C=CC2C(=O)N(C)C(=O)C2N1NC(=O)OC(C)(C)C (centres undefined),-0.67,-0.424 (inactive),-0.267 (inactive),-0.14 (inactive),0.903 (inactive),0.732 (inactive),-0.182 (inactive),-0.339 (inactive),0.15,0.184,2.04 (inactive),0.63,1.05,-2.6 (inactive),-0.129 (inactive),-0.0976 (inactive)
Cc1ccc(/C=C/C=O)cc1,-0.466,-1.75 (inactive),-0.509 (inactive),-0.962 (inactive),-0.64 (inactive),0.213 (inactive),0.562 (inactive),0.386 (inactive),0.812,-0.214,0.551 (inactive),0.284,1.39,-1.15 (inactive),0.503 (inactive),0.713 (inactive)
